For some assays here: Results with a measured potency or affinity are listed apart.
Tests used:
Set-up in all cases: scale not given: direction of the effect not stated beside the values
[1] = target: Protein translocase subunit SecA (Escherichia coli (strain K12)) (UniProt P10408); assay: Assay to Identify E. coli SecA ATPase Inhibitors; assay type: functional; conditions: 30 µM
[2] = target: T1, Ubiquitin-activating enzyme e1, putative (Leishmania donovani (strain BPK282A1)) (UniProt E9BSI1); assay: Leishmania donovani Ubiquitin Activating Enzyme (LdE1); assay type: functional; conditions: 30 µM
T1 sequence (whole entry): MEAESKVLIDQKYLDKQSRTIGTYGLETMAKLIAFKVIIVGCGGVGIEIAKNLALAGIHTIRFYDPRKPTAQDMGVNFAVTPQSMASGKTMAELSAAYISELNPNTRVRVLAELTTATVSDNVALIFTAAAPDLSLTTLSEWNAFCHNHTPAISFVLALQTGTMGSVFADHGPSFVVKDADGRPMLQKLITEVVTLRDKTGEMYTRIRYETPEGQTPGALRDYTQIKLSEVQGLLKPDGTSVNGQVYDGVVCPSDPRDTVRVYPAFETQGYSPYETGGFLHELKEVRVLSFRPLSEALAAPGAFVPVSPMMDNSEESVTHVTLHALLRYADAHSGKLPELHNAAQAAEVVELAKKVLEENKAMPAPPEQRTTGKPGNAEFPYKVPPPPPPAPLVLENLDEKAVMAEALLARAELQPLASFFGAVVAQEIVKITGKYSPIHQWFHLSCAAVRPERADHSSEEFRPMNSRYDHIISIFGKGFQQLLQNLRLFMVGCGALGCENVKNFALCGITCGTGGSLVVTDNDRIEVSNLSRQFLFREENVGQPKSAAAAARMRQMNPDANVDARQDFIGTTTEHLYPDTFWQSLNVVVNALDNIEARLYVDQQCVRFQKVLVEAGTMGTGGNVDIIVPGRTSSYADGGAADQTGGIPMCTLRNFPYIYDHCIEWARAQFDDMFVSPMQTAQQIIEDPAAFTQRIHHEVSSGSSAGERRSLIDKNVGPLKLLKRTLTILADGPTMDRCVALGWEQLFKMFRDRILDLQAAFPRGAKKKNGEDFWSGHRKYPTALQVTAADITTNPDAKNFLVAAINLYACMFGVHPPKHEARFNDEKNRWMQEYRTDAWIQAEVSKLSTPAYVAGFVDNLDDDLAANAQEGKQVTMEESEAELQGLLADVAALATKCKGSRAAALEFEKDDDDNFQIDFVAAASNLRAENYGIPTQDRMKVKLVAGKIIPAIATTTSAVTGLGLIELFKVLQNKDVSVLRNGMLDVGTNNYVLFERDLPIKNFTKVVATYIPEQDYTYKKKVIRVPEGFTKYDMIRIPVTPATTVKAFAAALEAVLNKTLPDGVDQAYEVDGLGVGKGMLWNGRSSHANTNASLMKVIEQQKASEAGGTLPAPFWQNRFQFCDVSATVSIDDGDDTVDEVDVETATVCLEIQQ

[3] = target: Sialic acid-binding Ig-like lectin 9 (Homo sapiens) (UniProt Q9Y336); assay: Hs-Siglec9 ALPHAscreen SOP 20170721; conditions: 10 µM
Sialic acid-binding Ig-like lectin 9 (Homo sapiens), sequence (Q9Y336 whole entry): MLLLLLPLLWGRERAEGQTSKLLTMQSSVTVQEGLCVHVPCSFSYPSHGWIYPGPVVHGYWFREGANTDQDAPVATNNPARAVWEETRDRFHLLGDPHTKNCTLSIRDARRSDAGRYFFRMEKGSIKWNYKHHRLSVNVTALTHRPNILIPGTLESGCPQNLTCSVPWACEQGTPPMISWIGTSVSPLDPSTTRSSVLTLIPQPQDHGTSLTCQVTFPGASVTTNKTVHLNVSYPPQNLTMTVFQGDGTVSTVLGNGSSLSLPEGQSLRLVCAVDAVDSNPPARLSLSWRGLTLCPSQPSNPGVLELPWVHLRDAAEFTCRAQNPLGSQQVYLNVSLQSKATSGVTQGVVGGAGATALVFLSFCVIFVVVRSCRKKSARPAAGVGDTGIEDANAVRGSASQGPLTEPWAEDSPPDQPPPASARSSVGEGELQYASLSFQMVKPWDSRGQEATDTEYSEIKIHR

Trypanosoma cruzi = assay: Trypanosoma cruzi phosphomannomutase and mannose-1-phosphate guanylyltransferase assay; assay type: functional; conditions: 10 µM
[4] = target: T2, Arginase-2, mitochondrial (Homo sapiens) (UniProt P78540); assay: in vitro enzyme assay to detect the production of urea directly proportional to the activity of Arginase II; assay type: functional; conditions: 33.3 µM; further: in the data most compounds retested in dose-response had high values
T2 sequence (whole entry): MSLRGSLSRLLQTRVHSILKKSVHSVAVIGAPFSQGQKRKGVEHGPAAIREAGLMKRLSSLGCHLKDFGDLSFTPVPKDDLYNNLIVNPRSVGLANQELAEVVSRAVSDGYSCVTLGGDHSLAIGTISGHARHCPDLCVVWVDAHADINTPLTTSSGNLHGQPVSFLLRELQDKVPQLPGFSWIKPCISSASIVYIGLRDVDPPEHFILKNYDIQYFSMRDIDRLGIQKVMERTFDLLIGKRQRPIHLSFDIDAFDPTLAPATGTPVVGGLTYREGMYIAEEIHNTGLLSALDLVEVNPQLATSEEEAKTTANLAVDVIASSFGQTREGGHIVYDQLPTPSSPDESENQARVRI

[5] = target: T3, Proteasome subunit beta (Trypanosoma cruzi) (UniProt O96673); assay: Trypanosoma cruzi proteasome chymotrypsin-like activity (TcProtChymo) assay.; further: in the data most compounds retested in dose-response had high values; assay type: functional; conditions: 9.37 µM
T3 sequence (whole entry): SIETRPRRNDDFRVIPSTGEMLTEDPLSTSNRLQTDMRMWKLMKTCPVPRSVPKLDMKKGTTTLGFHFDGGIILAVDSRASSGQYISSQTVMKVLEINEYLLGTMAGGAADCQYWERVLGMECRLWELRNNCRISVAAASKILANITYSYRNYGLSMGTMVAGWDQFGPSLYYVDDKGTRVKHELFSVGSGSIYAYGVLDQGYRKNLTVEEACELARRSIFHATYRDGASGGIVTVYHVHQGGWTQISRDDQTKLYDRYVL

Homo sapiens = organism: Homo sapiens; assay: To identify inhibition of the IFN signalling (Jak-Stat) pathway via expression of an eGFP reporter gene under the control of an IFN-stimulated response element (ISRE) containing MxA promoter.; assay type: functional; conditions: 30 µM
[6] = target: T4, Tyrosyl-tRNA synthetase, putative (Trypanosoma cruzi (strain CL Brener)) (UniProt Q4DSP6); assay: Trypanosoma cruzi tyrosyl tRNA synthetase (TcYRS) _High Tyrosine SOP; assay type: functional; conditions: 30 µM; further: in the data most compounds retested in dose-response had high values
T4 sequence (whole entry): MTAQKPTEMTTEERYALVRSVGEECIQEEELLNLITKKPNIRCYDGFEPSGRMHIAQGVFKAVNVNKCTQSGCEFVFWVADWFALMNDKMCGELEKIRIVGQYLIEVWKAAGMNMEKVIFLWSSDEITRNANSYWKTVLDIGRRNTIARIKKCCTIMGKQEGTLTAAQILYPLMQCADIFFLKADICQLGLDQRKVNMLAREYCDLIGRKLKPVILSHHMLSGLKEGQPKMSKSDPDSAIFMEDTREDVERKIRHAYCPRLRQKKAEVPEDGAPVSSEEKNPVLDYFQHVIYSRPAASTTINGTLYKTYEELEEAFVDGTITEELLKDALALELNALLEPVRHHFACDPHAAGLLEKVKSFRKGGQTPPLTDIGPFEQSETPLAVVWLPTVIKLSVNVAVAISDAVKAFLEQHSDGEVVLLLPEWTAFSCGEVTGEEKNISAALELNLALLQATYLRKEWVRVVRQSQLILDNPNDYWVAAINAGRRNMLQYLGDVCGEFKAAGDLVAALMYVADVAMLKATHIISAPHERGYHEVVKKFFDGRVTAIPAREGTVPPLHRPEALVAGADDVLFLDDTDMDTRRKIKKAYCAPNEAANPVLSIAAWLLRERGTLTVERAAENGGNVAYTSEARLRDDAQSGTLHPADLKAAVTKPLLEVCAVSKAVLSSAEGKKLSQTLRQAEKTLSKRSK

[7] = target: T4, Tyrosyl-tRNA synthetase, putative (Trypanosoma cruzi (strain CL Brener)); assay: Trypanosoma cruzi tyrosyl tRNA synthetase (TcYRS) SOP; assay type: functional; conditions: 30 µM
[8] = target: Chromo domain-containing protein 1 (Saccharomyces cerevisiae (strain ATCC 204508 / S288c) (Baker's yeast)) (UniProt P32657); assay: ScCHD-1 Enzyme Inhibition Assay; assay type: functional; conditions: 30 µM; further: in the data most compounds retested in dose-response had high values
Chromo domain-containing protein 1 (Saccharomyces cerevisiae (strain ATCC 204508 / S288c) (Baker's yeast)), sequence (P32657 whole entry, the tested form may be a part): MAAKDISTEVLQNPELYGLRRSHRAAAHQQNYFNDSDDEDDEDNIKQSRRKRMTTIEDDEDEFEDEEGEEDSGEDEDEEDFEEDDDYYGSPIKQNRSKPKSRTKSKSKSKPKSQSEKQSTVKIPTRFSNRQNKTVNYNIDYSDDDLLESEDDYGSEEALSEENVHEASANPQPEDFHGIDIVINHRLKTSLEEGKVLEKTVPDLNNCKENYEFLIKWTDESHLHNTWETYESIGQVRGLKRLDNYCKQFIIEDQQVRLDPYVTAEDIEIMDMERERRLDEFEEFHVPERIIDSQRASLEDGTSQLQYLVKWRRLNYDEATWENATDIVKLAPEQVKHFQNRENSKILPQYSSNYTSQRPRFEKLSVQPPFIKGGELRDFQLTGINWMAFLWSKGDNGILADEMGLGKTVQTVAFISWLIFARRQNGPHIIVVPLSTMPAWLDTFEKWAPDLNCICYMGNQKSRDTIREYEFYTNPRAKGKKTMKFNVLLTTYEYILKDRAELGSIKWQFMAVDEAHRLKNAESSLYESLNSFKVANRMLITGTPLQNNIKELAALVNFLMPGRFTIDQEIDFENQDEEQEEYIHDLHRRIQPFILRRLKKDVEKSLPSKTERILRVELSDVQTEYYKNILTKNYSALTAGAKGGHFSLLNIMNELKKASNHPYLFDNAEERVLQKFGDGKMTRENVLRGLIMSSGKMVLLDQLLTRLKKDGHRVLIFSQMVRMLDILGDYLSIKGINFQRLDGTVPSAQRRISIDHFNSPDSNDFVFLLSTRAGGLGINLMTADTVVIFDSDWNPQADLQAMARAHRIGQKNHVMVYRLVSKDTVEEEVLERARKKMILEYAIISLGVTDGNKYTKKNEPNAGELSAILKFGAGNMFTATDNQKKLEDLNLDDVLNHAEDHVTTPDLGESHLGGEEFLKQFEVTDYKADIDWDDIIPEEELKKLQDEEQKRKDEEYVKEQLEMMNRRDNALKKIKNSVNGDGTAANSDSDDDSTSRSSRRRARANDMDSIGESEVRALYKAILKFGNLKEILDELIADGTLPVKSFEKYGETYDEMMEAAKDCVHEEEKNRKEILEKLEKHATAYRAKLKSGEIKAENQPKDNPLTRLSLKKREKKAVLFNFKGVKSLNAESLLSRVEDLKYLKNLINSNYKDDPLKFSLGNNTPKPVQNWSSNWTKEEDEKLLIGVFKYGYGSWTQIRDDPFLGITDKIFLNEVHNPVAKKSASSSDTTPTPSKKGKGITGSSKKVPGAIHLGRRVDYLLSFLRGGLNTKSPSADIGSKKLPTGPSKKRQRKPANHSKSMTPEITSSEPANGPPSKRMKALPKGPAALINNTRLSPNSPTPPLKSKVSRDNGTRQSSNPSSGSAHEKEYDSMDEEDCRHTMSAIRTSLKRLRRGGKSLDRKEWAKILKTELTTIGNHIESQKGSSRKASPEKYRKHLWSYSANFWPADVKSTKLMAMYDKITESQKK

Protein translocase subunit SecA (Escherichia coli (strain K12)), sequence (P10408 whole entry): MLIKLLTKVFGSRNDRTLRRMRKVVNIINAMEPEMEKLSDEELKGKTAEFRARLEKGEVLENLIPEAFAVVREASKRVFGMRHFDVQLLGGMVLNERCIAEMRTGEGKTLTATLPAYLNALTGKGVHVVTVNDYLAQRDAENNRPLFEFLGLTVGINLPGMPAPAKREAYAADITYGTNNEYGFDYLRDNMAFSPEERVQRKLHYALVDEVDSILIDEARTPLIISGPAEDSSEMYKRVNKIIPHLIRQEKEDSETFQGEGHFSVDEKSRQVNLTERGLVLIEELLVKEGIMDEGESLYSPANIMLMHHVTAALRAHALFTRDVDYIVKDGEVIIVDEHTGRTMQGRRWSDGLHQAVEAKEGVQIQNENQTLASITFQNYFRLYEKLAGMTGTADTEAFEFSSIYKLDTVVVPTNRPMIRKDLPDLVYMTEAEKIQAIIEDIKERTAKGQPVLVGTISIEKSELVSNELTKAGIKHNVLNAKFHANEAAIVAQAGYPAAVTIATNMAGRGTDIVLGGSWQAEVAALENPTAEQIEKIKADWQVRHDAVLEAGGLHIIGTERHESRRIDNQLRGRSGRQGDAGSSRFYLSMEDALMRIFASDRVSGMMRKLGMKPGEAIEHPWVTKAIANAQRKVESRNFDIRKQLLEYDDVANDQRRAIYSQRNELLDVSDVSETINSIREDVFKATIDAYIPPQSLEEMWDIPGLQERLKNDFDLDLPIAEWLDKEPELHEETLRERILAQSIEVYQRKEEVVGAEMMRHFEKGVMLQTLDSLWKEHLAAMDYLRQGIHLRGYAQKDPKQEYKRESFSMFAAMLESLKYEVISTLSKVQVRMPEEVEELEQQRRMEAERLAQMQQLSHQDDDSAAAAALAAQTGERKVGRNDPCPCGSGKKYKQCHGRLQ

| Structure (SMILES) | Percent Effect [1] | Percent Effect [2] | Percent Effect [3] | Percent Effect (Trypanosoma cruzi) | Percent Effect [4] | Percent Effect [5] | Percent Effect (Homo sapiens) | Percent Effect [6] | Percent Effect [7] | Percent Effect [8] |
| --- | --- | --- | --- | --- | --- | --- | --- | --- | --- | --- |
| CCOCC1CN(Cc2cnn(C)c2)Cc2ncn(CC3CC3)c21 (stereo not given) | -6.63% | -1.3% | 9.29% | -1.66% | -3.64% | 2.21% | 10.9% | 1.58% | -5.13% | 0.231% |
| COCCN1C(=O)C[C@@H]2[C@H]1CCN2C(=O)COc1ccccc1 | -4.5% | 6.49% | -2.28% | -3.02% | -4.86% | 15.6% | -17.9% | 2.63% | 10.3% | -1.49% |
| O=C(O)c1ccc2ccc(N3CCN(CC4CC4)CC3)n2c1 | -3.4% | 14.3% | 1.31% | 3.38% | 2.74% | 9.7% | 7.8% | 18.4% | 12.5% | -4.22% |
| CN(C)C(=O)CN1C(=O)CCC12CCN(Cc1cccn1C)CC2 | -0.209% | -1.3% | 0.456% | 3% | -0.913% | 11.9% | 7.89% | 10.6% | 20% | -9.53% |
| CCNC(=O)N1CCN(C(=O)c2cc(Cl)cc3cccnc23)CC1 | -1.06% | 0% | 3.31% | -1.03% | 3.28% | 7.93% | 6.48% | -0.478% | -1.21% | 2.64% |
| Cc1nc(C)n(CC2CCCN2Cc2cn3c(C)cccc3n2)n1 (stereo not given) | -1.02% | 2.67% | 7.22% | 4.62% | 2.66% | 8.4% | -19.9% | 1.58% | 5.13% | -11.6% |
| c1cnn(CC2CN(Cc3noc(C4CC4)n3)CCO2)c1 (stereo not given) | -9.46% | 16% | 4.59% | 1.81% | -3.1% | 10.8% | 7.98% | 3.68% | 7.69% | -6.72% |
| Cc1cccc(CN2C[C@@H]3CN(C(=O)[C@H]4CCCO4)C[C@@H]3C2=O)c1 | -6.54% | 24.7% | 2.65% | 3% | -2.28% | 16.4% | 5.56% | 9.66% | 20% | -6.96% |
| CN(C)c1cc(C(=O)N2CCCC(n3cccn3)C2)ccn1 (stereo not given) | -2.71% | 5.13% | 3.76% | 1.97% | 3.69% | 2.47% | 18.3% | -4.31% | 18.1% | -3.29% |
| c1ccc(OCc2ccncc2)c(CNC2CCc3ncnn3C2)c1 (stereo not given) | 1.01% | 17.9% | -16.6% | -0.845% | 10.7% | 11.5% | 20% | 7.18% | 18.1% | -0.669% |
| CCn1ncnc1C1CC(=O)NCc2nc3ccccn3c21 (stereo not given) | -7.68% | 10.8% | 16.9% | 6.11% | 10.8% | 4.62% | 14.8% | 5.85% | 9.76% | 84% |
| CCn1cc(NC(=O)NCc2ccc(CN3CCOCC3)cc2)cn1 | 0.918% | 13% | 16% | -7.28% | -6.35% | 10% | 24.2% | 4.9% | 11.8% | -1.62% |
| Cc1ccc(CN(C)CC(=O)NC2(C)CCS(=O)(=O)C2)cc1 (stereo not given) | -0.346% | 8% | -1.85% | -2.81% | -1.77% | 7.89% | 21.9% | 10% | 15.4% | -11.2% |
| CN(C)c1cc(C(=O)N2CCN(c3cnccn3)CC2)ccn1 | -1.53% | 10.3% | 0.94% | 3.1% | 2.46% | 3.16% | 3.38% | 5.26% | 10.8% | -7.53% |
